Results reported in PubChem BioAssay AID1159580 (chemical genetic matrix, 2015).
Among all 5,500 compounds or so, about 2,000 (36%) were called active. About 18% were inconclusive and are not listed. Cut-off read from the data, not from the text of the source: active = normalized growth mostly below about 0.91 (no sharp cut-off); inconclusive = no clear call, values can overlap the other calls; inactive = mostly above about 0.92. The list shows a part of the results.

Experiment: chemical genetic growth profiling, strain panel (AID 1159580);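 note: tested at 20 µM; growth read once vehicle control cultures reached saturation at 30 °C; 1 = growth at the plate median or of vehicle wells; lower values mean less growth of the strain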
Settings: S. cerevisiae deletion strains, growth OD

Measured: normalized growth

Clc1ccc(CO/N=C(/Cn2ccnc2)c2ccc(Cl)cc2Cl)c(Cl)c1
active: locus YAL021C, strain ccr4, active compounds read low 0.0719 | locus YAL026C, strain drs2, active compounds read low 0.066 | locus YAL030W, strain snc1, active compounds read low 0.062 | locus YBL061C, strain skt5, active compounds read low 0.0675 | locus YBR009C, strain hhf1, active compounds read low 0.0713 | locus YBR023C, strain chs3, active compounds read low 0.0703 | locus YBR171W, strain sec66, active compounds read low 0.084 | locus YBR231C, strain swc5, active compounds read low 0.0712 | locus YBR279W, strain paf1, active compounds read low 0.0663 | locus YCL011C, strain gbp2, active compounds read low 0.0641 | locus YCL016C, strain dcc1, active compounds read low 0.0718 | locus YCL069W, strain vba3, active compounds read low 0.0674 | locus YCR088W, strain abp1, active compounds read low 0.0653 | locus YDL005C, strain med2, active compounds read low 0.0803 | locus YDL040C, strain nat1, active compounds read low 0.0648 | locus YDR001C, strain nth1, active compounds read low 0.0642 | locus YDR069C, strain doa4, active compounds read low 0.07 | locus YDR137W, strain rgp1, active compounds read low 0.106 | locus YDR159W, strain sac3, active compounds read low 0.103 | locus YDR195W, strain ref2 0.146 | locus YDR297W, strain sur2, active compounds read low 0.0626 | locus YDR334W, strain swr1, active compounds read low 0.0671 | locus YDR335W, strain msn5, active compounds read low 0.0633 | locus YDR392W, strain spt3, active compounds read low 0.0807 | locus YEL003W, strain gim4, active compounds read low 0.0579 | locus YEL037C, strain rad23, active compounds read low 0.0606 | locus YEL061C, strain CIN8 (second series), active compounds read low 0.0642 | locus YER015W, strain faa2, active compounds read low 0.0705 | locus YER016W, strain bim1, active compounds read low 0.0699 | locus YER111C, strain swi4, active compounds read low 0.0753 | locus YER155C, strain BEM2 (second series), active compounds read low 0.104 | locus YFR010W, strain ubp6, active compounds read low 0.0725 | locus YGL167C, strain pmr1, active compounds read low 0.0799 | locus YGL173C, strain kem1, active compounds read low 0.0926 | locus YGL227W, strain vid30, active compounds read low 0.067 | locus YGL240W, strain doc1, active compounds read low 0.108 | locus YGL253W, strain hxk2, active compounds read low 0.0581 | locus YHR013C, strain ard1, active compounds read low 0.111 | locus YHR027C, strain rpn1, active compounds read low 0.0678 | locus YHR030C, strain SLT2, active compounds read low 0.11 | locus YHR079C, strain IRE1, active compounds read low 0.138 | locus YHR142W, strain chs7, active compounds read low 0.0783 | locus YJL092W, strain hpr5, active compounds read low 0.0639 | locus YJL095W, strain BCK1 (second series), active compounds read low 0.0624 | locus YJL095W, strain BCK1, active compounds read low 0.119 | locus YJL115W, strain asf1, active compounds read low 0.076 | locus YJL129C, strain trk1, active compounds read low 0.0899 | locus YJL154C, strain vps35, active compounds read low 0.0641 | locus YJL164C, strain tpk1, active compounds read low 0.0663 | locus YJL166W, strain qcr8, active compounds read low 0.0665 | locus YJL187C, strain SWE1, active compounds read low 0.0662 | locus YJR066W, strain TOR1, active compounds read low 0.016 | locus YKL160W, strain elf1, active compounds read low 0.0739 | locus YKR026C, strain gcn3, active compounds read low 0.0685 | locus YKR091W, strain srl3, active compounds read low 0.0651 | locus YLL001W, strain dnm1, active compounds read low 0.0676 | locus YLL026W, active compounds read low 0.0627 | locus YLL041C, strain sdh2, active compounds read low 0.0619 | locus YLR027C, strain aat2, active compounds read low 0.0637 | locus YLR113W, strain HOG1, active compounds read low 0.138 | locus YLR221C, strain rsa3, active compounds read low 0.0614 | locus YLR258W, strain gsy2, active compounds read low 0.0647 | locus YLR262C, strain YPT6 (second series), active compounds read low 0.0952 | locus YLR320W, strain mms22, active compounds read low 0.0852 | locus YLR342W, strain FKS1, active compounds read low 0.0731 | locus YLR357W, strain rsc2, active compounds read low 0.13 | locus YLR370C, strain arc18, active compounds read low 0.0687 | locus YLR384C, strain iki3, active compounds read low 0.0679 | locus YML120C, strain ndi1, active compounds read low 0.0632 | locus YMR058W, strain fet3, active compounds read low 0.0659 | locus YMR125W, strain sto1, active compounds read low 0.0799 | locus YMR129W, active compounds read low 0.0624 | locus YMR205C, strain PFK2, active compounds read low 0.104 | locus YMR231W, strain pep5, active compounds read low 0.205 | locus YNL071W, strain lat1, active compounds read low 0.0653 | locus YNL183C, strain NPR1, active compounds read low 0.0338 | locus YNL209W, strain ssb2, active compounds read low 0.0716 | locus YNL248C, strain rpa49, active compounds read low 0.0816 | locus YNL322C, strain KRE1 (second series), active compounds read low 0.0683 | locus YNR049C, strain mso1, active compounds read low 0.0594 | locus YOR001W, strain rrp6, active compounds read low 0.0749 | locus YOR070C, strain gyp1, active compounds read low 0.0664 | locus YOR080W, strain dia2, active compounds read low 0.0735 | locus YOR083W, strain WHI5, active compounds read low 0.0763 | locus YOR106W, strain vam3, active compounds read low 0.0782 | locus YOR231W, strain MKK1, active compounds read low 0.116 | locus YOR265W, strain rbl2, active compounds read low 0.0668 | locus YOR270C, strain vph1, active compounds read low 0.112 | locus YOR290C, strain snf2, active compounds read low 0.0669 | locus YPL051W, strain arl3, active compounds read low 0.0756 | locus YPL078C, strain atp4, active compounds read low 0.08 | locus YPL106C, strain sse1, active compounds read low 0.105 | locus YPL240C, strain hsp82, active compounds read low 0.0633 | locus YPL256C, strain CLN2, active compounds read low 0.139
